# Measured values published in PMC7862700, “An all-to-all approach to the identification of sequence-specific readers for epigenetic DNA modifications on cytosine”.
# Experiments:
# Assay in all cases: DAPPL (digital affinity profiling via proximity ligation, sequencing); 10 mM Tris-HCl pH 7.5, 50 mM NaCl, 1 mM DTT, 4% glycerol, room temperature, 30 min; GST-TFs on glutathione beads, 16-mer random dsDNA library, 0.1% formaldehyde crosslink after washing; high values mean tight binding
# FEV = molecular target: T1, FEV (Homo sapiens, UniProt Q99581 1-238); details: protein: recombinant; tags: N-terminal GST; dsDNA, one strand shown
# T1 sequence: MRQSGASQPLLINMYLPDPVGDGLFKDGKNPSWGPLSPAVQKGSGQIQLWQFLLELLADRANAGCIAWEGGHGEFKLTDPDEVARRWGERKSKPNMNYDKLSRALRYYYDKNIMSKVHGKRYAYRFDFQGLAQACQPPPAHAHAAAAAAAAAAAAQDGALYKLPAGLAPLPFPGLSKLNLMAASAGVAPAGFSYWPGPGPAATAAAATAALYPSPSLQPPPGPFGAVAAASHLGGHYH
# Outline: (§1)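 Yeast served to express human transcription factors as GST fusions, which were then captured on glutathione beads and labelled with DNA barcodes. Pooled with a tag-only sample, they were incubated with 200 nmole of a 16-mer random double-stranded DNA library for 30 min at room temperature in Tris/NaCl/DTT/glycerol buffer, washed, crosslinked with 0.1% formaldehyde, ligated by proximity, amplified by PCR and sequenced. Dividing each hexamer's read frequency for a factor by its frequency for the tag-only sample gives the binding signal.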
# ETV5 = ETV5 (Homo sapiens, UniProt P41161 1-510); details: protein: recombinant; tags: N-terminal GST; dsDNA, one strand shown
# ETV5, sequence (P41161 whole entry): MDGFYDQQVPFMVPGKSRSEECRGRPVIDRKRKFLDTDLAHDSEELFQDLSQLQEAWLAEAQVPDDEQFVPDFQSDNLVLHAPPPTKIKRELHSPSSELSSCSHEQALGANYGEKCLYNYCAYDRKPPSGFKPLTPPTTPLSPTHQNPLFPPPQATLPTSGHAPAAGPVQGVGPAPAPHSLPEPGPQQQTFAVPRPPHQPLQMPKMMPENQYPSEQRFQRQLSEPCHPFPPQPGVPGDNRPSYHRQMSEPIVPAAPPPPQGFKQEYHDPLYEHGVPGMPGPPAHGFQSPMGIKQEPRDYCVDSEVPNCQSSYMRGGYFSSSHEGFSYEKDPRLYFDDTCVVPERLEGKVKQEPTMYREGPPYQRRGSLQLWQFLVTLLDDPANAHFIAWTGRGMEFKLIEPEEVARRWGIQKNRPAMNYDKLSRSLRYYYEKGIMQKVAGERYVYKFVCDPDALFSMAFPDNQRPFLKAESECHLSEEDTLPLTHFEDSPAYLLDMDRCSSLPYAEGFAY
# Outline: as §1
# HSF1 = HSF1 (Homo sapiens, UniProt Q00613 1-529); details: protein: recombinant; tags: N-terminal GST; chain copies: 3; dsDNA, one strand shown
# HSF1, sequence (Q00613 whole entry): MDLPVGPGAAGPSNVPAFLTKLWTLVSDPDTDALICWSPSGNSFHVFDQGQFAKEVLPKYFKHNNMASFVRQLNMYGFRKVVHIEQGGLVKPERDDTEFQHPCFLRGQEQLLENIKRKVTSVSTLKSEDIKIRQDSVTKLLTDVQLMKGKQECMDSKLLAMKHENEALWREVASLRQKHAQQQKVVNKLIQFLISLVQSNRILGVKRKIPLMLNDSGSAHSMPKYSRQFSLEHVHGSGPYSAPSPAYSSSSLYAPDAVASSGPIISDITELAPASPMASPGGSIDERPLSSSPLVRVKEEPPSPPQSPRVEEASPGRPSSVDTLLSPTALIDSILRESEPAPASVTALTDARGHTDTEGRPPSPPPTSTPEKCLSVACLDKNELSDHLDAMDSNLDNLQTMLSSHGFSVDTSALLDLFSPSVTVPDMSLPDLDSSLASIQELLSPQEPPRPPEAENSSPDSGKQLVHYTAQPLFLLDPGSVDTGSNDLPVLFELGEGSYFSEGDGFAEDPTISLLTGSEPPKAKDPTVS
# Outline: as §1
# SPIC = molecular target: T2, SPIC (Homo sapiens, UniProt Q8N5J4 1-248); details: protein: recombinant; tags: N-terminal GST; dsDNA, one strand shown
# T2 sequence: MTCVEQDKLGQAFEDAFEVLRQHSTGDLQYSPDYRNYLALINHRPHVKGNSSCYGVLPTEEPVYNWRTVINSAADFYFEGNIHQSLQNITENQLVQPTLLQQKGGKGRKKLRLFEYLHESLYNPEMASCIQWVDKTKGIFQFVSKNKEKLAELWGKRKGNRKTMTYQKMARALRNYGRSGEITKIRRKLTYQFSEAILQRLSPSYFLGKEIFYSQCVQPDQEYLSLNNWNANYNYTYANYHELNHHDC
# Outline: as §1
# ELF4 = ELF4 (Homo sapiens, UniProt Q99607 1-663); details: protein: recombinant; tags: N-terminal GST; dsDNA, one strand shown
# ELF4, sequence (Q99607 whole entry): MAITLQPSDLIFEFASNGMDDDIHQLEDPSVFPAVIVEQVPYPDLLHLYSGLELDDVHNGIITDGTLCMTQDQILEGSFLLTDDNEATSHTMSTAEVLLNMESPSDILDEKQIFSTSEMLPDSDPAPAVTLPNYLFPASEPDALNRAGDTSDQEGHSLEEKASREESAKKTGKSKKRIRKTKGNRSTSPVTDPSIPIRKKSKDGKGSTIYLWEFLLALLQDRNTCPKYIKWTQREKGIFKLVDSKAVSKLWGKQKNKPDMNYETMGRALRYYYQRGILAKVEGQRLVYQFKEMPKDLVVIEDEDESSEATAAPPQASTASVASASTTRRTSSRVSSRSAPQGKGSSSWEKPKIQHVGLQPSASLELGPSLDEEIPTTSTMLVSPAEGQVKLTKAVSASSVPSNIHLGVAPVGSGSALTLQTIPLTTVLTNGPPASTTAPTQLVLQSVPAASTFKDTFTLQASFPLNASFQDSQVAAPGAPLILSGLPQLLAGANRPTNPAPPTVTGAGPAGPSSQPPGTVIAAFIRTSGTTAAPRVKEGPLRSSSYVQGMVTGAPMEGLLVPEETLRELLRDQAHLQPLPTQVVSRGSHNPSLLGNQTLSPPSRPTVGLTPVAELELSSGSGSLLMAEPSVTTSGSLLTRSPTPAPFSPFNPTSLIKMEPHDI
# Outline: as §1
# ELK4 = molecular target: T3, ELK4 (Homo sapiens, UniProt P28324-2 1-405); details: protein: recombinant; tags: N-terminal GST; dsDNA, one strand shown
# T3 sequence: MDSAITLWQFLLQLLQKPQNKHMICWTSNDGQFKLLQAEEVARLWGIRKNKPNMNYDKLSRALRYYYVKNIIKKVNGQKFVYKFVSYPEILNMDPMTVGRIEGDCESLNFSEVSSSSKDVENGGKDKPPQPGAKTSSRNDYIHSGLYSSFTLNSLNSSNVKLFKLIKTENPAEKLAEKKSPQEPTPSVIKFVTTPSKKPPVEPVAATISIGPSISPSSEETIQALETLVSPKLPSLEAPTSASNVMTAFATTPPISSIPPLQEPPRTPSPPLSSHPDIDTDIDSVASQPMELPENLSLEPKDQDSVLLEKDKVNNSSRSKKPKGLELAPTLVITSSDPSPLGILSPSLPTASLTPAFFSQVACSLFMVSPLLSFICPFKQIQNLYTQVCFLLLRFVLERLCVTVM
# Outline: as §1
# ETV2 = molecular target: T4, ETV2 (Homo sapiens, UniProt O00321 1-342); details: protein: recombinant; tags: N-terminal GST; dsDNA, one strand shown
# T4 sequence: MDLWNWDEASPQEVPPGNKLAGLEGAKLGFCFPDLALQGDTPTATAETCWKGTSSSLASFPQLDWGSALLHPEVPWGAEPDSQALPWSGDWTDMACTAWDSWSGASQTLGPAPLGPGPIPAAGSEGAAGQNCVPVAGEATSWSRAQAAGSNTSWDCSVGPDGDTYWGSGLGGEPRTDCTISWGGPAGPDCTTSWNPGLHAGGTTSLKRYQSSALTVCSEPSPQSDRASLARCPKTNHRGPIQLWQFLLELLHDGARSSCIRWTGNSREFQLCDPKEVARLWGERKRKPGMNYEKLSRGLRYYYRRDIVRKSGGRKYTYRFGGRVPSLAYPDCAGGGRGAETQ
# Outline: as §1
# ELF3 = molecular target: T5, ELF3 (Homo sapiens, UniProt P78545 1-371); details: protein: recombinant; tags: N-terminal GST; dsDNA, one strand shown
# T5 sequence: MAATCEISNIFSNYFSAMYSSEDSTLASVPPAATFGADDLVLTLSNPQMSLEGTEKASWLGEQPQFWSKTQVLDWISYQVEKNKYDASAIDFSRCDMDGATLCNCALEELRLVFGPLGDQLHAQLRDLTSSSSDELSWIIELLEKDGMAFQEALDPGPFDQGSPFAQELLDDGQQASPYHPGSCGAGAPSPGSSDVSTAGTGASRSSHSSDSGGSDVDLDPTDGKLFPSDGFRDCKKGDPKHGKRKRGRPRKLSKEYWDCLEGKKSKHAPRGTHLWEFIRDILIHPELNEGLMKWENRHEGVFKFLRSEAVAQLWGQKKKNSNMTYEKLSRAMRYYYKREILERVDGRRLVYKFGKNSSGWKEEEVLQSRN
# Outline: as §1
# CRX = CRX (Homo sapiens, UniProt O43186 1-299); details: protein: recombinant; tags: N-terminal GST; dsDNA, one strand shown
# CRX, sequence (O43186 whole entry): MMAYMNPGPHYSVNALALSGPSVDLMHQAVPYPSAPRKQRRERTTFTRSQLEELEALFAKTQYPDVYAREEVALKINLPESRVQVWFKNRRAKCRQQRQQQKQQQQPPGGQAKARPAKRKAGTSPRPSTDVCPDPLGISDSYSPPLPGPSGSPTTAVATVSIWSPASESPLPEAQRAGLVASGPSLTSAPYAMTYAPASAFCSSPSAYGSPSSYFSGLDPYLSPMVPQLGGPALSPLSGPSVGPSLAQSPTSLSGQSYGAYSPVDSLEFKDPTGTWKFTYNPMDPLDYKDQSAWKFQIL
# Outline: as §1
# ETV1 = ETV1 (Homo sapiens, UniProt P50549 1-477); details: protein: recombinant; tags: N-terminal GST; dsDNA, one strand shown
# ETV1, sequence (P50549 whole entry): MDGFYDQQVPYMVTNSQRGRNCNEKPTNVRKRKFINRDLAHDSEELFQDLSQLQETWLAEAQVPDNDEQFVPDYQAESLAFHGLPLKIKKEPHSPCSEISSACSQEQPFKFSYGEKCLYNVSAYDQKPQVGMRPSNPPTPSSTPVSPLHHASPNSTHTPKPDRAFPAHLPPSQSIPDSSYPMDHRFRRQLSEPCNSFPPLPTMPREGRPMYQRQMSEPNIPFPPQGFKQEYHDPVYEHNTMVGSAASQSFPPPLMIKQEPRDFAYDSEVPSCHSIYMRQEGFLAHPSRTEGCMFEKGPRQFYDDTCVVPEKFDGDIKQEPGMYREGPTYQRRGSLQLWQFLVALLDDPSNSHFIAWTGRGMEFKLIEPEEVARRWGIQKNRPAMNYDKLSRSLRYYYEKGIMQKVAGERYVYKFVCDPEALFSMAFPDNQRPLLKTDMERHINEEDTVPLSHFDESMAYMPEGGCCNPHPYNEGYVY
# Outline: as §1
# ERF = molecular target: T6, ERF (Homo sapiens, UniProt P50548 1-548); details: protein: recombinant; tags: N-terminal GST; dsDNA, one strand shown
# T6 sequence: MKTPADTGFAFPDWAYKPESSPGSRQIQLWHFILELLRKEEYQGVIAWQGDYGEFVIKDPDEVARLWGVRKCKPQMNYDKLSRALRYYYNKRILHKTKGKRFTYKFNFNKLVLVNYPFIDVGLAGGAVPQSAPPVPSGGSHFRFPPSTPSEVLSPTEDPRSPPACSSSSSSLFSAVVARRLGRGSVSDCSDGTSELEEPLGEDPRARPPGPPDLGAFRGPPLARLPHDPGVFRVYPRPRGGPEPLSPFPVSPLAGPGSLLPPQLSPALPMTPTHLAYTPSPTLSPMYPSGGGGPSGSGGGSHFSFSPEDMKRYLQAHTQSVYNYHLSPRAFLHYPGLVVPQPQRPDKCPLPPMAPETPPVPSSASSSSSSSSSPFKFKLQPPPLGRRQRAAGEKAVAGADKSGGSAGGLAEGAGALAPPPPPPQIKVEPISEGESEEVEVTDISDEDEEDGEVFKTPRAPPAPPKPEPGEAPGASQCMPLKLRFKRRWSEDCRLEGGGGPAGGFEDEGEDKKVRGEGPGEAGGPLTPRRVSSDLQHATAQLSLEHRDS
# Outline: as §1
# ETV3L = molecular target: T7, ETV3L (Homo sapiens, UniProt Q6ZN32 1-361); details: protein: recombinant; tags: N-terminal GST; dsDNA, one strand shown
# T7 sequence: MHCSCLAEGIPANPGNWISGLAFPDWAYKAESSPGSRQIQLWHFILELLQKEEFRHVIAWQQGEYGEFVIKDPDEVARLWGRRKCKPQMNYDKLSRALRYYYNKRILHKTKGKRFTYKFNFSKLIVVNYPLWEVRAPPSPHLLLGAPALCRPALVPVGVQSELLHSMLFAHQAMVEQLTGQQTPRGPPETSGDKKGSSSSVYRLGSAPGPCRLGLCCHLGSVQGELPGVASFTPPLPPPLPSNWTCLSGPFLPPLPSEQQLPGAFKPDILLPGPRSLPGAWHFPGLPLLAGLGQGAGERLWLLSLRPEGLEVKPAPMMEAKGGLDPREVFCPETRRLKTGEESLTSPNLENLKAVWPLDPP
# Outline: as §1
# ETS2 = molecular target: T8, ETS2 (Homo sapiens, UniProt P15036 1-469); details: protein: recombinant; tags: N-terminal GST; dsDNA, one strand shown
# T8 sequence: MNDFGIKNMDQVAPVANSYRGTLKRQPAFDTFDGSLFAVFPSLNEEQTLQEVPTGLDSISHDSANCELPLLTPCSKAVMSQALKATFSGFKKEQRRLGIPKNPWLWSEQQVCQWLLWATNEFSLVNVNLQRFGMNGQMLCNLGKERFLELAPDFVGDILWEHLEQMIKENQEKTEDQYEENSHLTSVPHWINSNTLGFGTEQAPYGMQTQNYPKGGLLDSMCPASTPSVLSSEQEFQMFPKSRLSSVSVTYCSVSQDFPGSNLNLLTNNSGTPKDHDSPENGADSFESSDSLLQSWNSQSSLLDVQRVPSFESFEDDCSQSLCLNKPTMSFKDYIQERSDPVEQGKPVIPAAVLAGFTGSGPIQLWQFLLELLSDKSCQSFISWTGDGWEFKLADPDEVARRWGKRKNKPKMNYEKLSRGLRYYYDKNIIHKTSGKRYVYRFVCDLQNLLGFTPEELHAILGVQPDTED
# Outline: as §1
# SPDEF = molecular target: T9, SPDEF (Homo sapiens, UniProt O95238 1-335); details: protein: recombinant; tags: N-terminal GST; dsDNA, one strand shown
# T9 sequence: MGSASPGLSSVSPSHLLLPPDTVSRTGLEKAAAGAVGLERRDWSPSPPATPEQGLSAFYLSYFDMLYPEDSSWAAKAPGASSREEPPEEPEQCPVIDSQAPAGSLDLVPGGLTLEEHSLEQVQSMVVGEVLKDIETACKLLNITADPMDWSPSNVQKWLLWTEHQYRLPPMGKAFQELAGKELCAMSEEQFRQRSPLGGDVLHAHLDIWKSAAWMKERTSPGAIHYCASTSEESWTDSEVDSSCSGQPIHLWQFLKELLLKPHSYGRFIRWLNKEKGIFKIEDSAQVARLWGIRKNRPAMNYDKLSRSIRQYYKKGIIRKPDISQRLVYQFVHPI
# Outline: as §1
# ETV7 = molecular target: T10, ETV7 (Homo sapiens, UniProt Q9Y603 1-341); details: protein: recombinant; tags: N-terminal GST; dsDNA, one strand shown
# T10 sequence: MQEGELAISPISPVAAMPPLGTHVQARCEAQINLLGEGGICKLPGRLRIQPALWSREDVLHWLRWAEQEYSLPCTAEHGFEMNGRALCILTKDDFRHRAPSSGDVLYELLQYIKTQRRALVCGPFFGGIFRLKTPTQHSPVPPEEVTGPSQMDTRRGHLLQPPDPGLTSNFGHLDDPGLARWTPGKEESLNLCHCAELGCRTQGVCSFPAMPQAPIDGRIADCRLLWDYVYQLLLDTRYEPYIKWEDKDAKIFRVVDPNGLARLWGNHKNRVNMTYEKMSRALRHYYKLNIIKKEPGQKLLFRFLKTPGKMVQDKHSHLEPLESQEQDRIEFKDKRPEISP
# Outline: as §1
# ELF5 = molecular target: T11, ELF5 (Homo sapiens, UniProt Q9UKW6-2 1-255); details: protein: recombinant; tags: N-terminal GST; dsDNA, one strand shown
# T11 sequence: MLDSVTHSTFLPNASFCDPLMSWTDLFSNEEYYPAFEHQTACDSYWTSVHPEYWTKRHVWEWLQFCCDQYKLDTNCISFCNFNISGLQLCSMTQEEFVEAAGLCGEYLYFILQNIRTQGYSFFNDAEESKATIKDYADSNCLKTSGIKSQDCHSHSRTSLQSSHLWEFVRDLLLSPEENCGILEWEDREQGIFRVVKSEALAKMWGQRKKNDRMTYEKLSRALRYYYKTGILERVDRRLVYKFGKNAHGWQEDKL
# Outline: as §1
# ETV3 = molecular target: T12, ETV3 (Homo sapiens, UniProt P41162-2 1-143); details: protein: recombinant; tags: N-terminal GST; dsDNA, one strand shown
# T12 sequence: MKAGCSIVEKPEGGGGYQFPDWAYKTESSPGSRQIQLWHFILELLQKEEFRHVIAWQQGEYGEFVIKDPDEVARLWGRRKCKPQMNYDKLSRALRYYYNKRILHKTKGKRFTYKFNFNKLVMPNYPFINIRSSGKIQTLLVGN
# Outline: as §1
# ETV6 = ETV6 (Homo sapiens, UniProt P41212 1-452); details: protein: recombinant; tags: N-terminal GST; dsDNA, one strand shown
# ETV6, sequence (P41212 whole entry): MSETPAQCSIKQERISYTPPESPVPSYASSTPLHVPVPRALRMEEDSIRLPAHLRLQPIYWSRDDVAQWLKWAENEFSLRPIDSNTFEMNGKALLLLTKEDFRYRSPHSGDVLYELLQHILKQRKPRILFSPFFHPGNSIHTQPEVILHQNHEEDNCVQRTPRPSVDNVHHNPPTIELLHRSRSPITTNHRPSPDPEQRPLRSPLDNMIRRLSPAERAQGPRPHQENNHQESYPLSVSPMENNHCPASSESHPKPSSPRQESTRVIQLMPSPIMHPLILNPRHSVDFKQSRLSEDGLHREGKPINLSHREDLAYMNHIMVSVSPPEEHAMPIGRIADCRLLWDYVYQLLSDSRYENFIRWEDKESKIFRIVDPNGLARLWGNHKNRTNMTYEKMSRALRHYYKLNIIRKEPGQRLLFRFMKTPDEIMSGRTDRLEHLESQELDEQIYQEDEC
# Outline: as §1
sequence,measurement,setting,value
CAAAAC,binding signal,FEV,"1.3 fold enrichment (6-mer frequency, TF over GST control)"
same,binding signal,ETV5,"1.26 fold enrichment (6-mer frequency, TF over GST control)"
same,binding signal,HSF1,"1.05 fold enrichment (6-mer frequency, TF over GST control)"
same,binding signal,SPIC,"1.23 fold enrichment (6-mer frequency, TF over GST control)"
same,binding signal,ELF4,"1.34 fold enrichment (6-mer frequency, TF over GST control)"
same,binding signal,ELK4,"1.28 fold enrichment (6-mer frequency, TF over GST control)"
same,binding signal,ETV2,"1.24 fold enrichment (6-mer frequency, TF over GST control)"
same,binding signal,ELF3,"1.28 fold enrichment (6-mer frequency, TF over GST control)"
same,binding signal,CRX,"1.02 fold enrichment (6-mer frequency, TF over GST control)"
same,binding signal,ETV1,"1.2 fold enrichment (6-mer frequency, TF over GST control)"
same,binding signal,ERF,"1.28 fold enrichment (6-mer frequency, TF over GST control)"
same,binding signal,ETV3L,"1.27 fold enrichment (6-mer frequency, TF over GST control)"
same,binding signal,ETS2,"1.27 fold enrichment (6-mer frequency, TF over GST control)"
same,binding signal,SPDEF,"1.23 fold enrichment (6-mer frequency, TF over GST control)"
same,binding signal,ETV7,"1.23 fold enrichment (6-mer frequency, TF over GST control)"
same,binding signal,ELF5,"1.25 fold enrichment (6-mer frequency, TF over GST control)"
same,binding signal,ETV3,"1.18 fold enrichment (6-mer frequency, TF over GST control)"
same,binding signal,ETV6,"1.33 fold enrichment (6-mer frequency, TF over GST control)"
